“And” between values parts separate entries of the source, which are not always exact repeats. Equal values may be shown once. Records with an inconclusive call do not appear. Some structures have more than one record in an assay (separate samples or runs), and their calls can disagree. The source made the active and inactive calls. The calls were made as follows, unless noted: active = hit-call score of the fitted dose curve at least 0.9, where 1 is the maximum; inactive = score below 0.9.
How the values were obtained:
[1] = molecular target: Oxysterols receptor LXR-beta (Homo sapiens) (UniProt P55055); assay: ATG_LXRb_TRANS: Attagene TRANS-FACTORIAL HepG2 Assay for human Liver X Receptor beta (LXRb) (AID 2282981; active = hit-call score of the fitted dose curve at least 0.9, where 1 is the maximum); conditions: HepG2 Attagene TRANS GAL4-LXRb reporter, mRNA
Chain of Oxysterols receptor LXR-beta (Homo sapiens) (P55055 whole entry, looked up, the tested form may be a part): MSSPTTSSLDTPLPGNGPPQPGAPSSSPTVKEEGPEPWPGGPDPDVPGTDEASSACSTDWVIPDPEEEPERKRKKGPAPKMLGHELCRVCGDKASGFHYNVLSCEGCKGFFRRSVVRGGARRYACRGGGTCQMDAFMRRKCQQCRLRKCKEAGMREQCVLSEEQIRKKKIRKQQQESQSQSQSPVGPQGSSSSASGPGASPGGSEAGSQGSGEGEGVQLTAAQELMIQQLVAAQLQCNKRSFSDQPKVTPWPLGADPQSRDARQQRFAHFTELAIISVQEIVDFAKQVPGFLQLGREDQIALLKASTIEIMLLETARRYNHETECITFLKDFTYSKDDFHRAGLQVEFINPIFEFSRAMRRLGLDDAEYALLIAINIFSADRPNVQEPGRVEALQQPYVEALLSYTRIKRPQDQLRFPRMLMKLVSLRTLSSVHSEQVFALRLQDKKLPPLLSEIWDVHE
Procedure, shortened: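 After 24 h of chemical treatment, transfected HepG2 cells yield total RNA; reporter cDNA is PCR-amplified, FAM-labelled, HpaI-cut and run on capillary electrophoresis. Signal reflects chimeric LXRb-Gal4 activity on GAL4-UAS reporters.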

[2] = molecular target: Hepatocyte nuclear factor 4-alpha (Homo sapiens) (UniProt P41235); assay: ATG_HNF4a_TRANS: Attagene TRANS-FACTORIAL HepG2 Assay for human Hepatocyte Nuclear Factor 4 alpha (HNF4a) (AID 2282982; active = hit-call score of the fitted dose curve at least 0.9, where 1 is the maximum); conditions: HepG2 HNF4a transactivation reporter, mRNA readout
Chain of Hepatocyte nuclear factor 4-alpha (Homo sapiens) (P41235 whole entry, looked up): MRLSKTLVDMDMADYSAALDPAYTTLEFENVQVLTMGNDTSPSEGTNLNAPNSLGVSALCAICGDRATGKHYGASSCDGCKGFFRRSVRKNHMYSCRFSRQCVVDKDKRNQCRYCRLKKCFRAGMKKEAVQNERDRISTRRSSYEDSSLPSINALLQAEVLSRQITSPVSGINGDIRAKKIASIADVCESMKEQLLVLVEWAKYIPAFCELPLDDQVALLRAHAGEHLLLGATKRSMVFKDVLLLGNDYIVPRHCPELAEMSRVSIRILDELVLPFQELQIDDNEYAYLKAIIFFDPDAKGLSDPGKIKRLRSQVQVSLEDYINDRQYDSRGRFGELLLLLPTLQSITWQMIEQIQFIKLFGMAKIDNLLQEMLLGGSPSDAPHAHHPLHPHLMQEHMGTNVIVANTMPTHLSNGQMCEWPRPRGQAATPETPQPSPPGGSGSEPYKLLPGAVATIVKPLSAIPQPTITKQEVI
Procedure, shortened: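 Multiplexed reporter assay: transfected HepG2, 24 h exposure, total RNA → oligo(dT) RT → PCR → 6-FAM extension → HpaI digest → CE fluorescence. DMSO = negative control.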

[3] = ATG_M_06_TRANS: Attagene TRANS-FACTORIAL HepG2 Assay for M06 Transcription Factor (Internal Marker) (AID 2282983; active = hit-call score of the fitted dose curve at least 0.9, where 1 is the maximum;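 also: reporter transcript level by RT-PCR then capillary electrophoresis fluorescence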); conditions: HepG2 Attagene TRANS M06 internal marker reporter
Procedure, shortened: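 Background-control reporter readout: after 24 h chemical exposure of transiently transfected HepG2 (GAL4-UAS reporter units), mRNA quantified by RT-PCR with fluorescent labeling and capillary electrophoresis. Gain-of-signal fitting against DMSO baseline.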

[4] = molecular target: Nuclear receptor subfamily 4 group A member 2 (Homo sapiens) (UniProt P43354); assay: ATG_NURR1_TRANS: Attagene TRANS-FACTORIAL HepG2 Assay for human Nuclear Receptor Related Protein 1 (NURR1) (AID 2282985; active = hit-call score of the fitted dose curve at least 0.9, where 1 is the maximum); conditions: HepG2 Attagene TRANS reporter, mRNA readout
Chain of Nuclear receptor subfamily 4 group A member 2 (Homo sapiens) (P43354 whole entry, looked up, the tested form may be a part): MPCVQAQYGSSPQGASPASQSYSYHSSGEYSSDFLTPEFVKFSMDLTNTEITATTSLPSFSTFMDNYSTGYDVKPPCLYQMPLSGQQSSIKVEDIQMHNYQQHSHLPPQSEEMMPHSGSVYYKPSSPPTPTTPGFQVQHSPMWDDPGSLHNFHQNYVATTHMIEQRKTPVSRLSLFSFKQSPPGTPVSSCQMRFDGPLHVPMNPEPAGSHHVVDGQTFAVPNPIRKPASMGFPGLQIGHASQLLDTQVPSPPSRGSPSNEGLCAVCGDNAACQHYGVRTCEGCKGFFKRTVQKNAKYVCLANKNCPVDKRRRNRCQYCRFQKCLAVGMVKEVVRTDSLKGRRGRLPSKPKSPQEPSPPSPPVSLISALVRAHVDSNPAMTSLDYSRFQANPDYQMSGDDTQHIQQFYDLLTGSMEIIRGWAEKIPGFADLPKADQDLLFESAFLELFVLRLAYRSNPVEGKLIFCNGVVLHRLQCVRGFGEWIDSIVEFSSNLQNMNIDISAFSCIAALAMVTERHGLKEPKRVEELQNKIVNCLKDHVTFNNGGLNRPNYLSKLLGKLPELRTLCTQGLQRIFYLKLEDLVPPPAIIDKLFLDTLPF
Procedure, shortened: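 Measures transcriptional activation by an exogenous NR-Gal4 chimera in transfected HepG2 liver cells. After 24 h, reporter RNA is reverse-transcribed, amplified and resolved by capillary electrophoresis; DMSO defines baseline.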

[5] = molecular target: Transcriptional activator Myb (Homo sapiens) (UniProt P10242); assay: ATG_Myb_CIS: Attagene CIS-FACTORIAL HepG2 Assay for human Myeloblastosis (Myb) Proto-Oncogene Transcription Factor (AID 2282986); conditions: HepG2 Attagene CIS-FACTORIAL Myb reporter transcription; actives raise or lower the signal
Chain of Transcriptional activator Myb (Homo sapiens) (P10242 whole entry, looked up): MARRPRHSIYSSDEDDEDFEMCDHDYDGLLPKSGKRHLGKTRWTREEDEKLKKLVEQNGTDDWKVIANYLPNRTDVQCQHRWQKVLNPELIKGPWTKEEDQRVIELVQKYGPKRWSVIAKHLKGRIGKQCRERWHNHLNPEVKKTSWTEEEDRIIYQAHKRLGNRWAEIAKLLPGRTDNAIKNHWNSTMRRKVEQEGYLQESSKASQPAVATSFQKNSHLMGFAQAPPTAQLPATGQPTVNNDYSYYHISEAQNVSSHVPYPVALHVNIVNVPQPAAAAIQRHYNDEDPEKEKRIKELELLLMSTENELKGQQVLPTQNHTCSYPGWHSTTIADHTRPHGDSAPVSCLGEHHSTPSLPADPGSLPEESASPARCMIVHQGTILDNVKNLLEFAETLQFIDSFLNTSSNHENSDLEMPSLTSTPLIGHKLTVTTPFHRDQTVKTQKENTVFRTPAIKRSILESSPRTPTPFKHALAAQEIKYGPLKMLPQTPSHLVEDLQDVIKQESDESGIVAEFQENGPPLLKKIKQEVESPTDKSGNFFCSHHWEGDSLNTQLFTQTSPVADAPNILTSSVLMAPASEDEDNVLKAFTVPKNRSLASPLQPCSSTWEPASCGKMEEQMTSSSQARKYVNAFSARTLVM
Procedure, shortened: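 Endogenous transcription factor activity at a Myb-responsive cis element is reported in human liver HepG2 cells after 24 h chemical treatment. Reporter mRNA is detected by RT-PCR and capillary electrophoresis fluorescence, with DMSO as baseline.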

[6] = molecular target: Nuclear respiratory factor 1 (Homo sapiens) (UniProt Q16656); assay: ATG_NRF1_CIS: Attagene CIS-FACTORIAL HepG2 Assay for human Nuclear Respiratory Factor 1 (NRF1) Orphan Gene (AID 2282987); conditions: HepG2 NRF1 cis-element reporter, Attagene multiplex; actives raise or lower the signal
Chain of Nuclear respiratory factor 1 (Homo sapiens) (Q16656 whole entry, looked up): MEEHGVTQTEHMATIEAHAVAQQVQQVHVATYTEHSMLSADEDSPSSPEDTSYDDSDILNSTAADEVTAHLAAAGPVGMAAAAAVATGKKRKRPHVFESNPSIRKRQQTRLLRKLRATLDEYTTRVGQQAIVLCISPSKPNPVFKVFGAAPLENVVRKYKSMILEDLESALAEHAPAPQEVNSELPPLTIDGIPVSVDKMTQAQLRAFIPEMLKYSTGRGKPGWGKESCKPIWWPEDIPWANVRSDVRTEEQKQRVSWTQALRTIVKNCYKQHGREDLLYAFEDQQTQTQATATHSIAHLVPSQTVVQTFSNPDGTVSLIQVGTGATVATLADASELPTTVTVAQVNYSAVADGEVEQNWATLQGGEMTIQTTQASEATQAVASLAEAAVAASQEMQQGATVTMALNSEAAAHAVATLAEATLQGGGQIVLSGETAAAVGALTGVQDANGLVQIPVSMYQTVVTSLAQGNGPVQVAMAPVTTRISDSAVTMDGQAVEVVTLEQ
Procedure, shortened: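 Human hepatoma HepG2 cells carrying transfected promoter-regulated reporter units were incubated with test chemicals for 24 h. Reporter transcripts were measured by RT-PCR plus capillary electrophoresis, and endpoints derived by bidirectional fitting with DMSO as baseline.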

[7] = ATG_NFI_CIS: Attagene CIS-FACTORIAL HepG2 Assay for human Nuclear Factor I (NFI) (AID 2282989); conditions: HepG2 cis-regulatory reporter, NFI response element transcription; actives raise or lower the signal
Procedure, shortened: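 HepG2 cells transiently transfected with cis-element-driven multiplexed reporter transcription units, dosed for 24 h. Reporter mRNA quantified by RT-PCR, fluorescent labelling, HpaI digestion and capillary electrophoresis; bidirectional fit versus DMSO baseline.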

[8] = molecular target: Myc proto-oncogene protein (Homo sapiens) (UniProt P01106); assay: ATG_Myc_CIS: Attagene CIS-FACTORIAL HepG2 Assay for human Myelocytomatosis (Myc) Proto-Oncogene Transcription Factor (AID 2282990); conditions: HepG2, Attagene cis-reporter transcription factor activity; actives raise or lower the signal
Chain of Myc proto-oncogene protein (Homo sapiens) (P01106 whole entry, looked up): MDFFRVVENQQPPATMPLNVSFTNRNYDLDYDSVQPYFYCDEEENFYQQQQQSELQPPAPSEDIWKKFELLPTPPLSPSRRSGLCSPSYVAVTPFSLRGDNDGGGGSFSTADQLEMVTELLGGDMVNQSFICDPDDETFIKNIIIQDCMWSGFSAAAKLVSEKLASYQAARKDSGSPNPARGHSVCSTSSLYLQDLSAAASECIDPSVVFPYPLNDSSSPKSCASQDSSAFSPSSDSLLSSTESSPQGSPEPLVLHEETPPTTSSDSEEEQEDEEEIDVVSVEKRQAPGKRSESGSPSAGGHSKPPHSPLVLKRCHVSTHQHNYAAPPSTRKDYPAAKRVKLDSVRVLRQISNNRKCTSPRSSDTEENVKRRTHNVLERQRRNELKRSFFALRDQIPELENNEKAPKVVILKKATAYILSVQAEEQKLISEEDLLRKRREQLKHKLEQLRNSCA
Procedure, shortened: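 HepG2, transient MRTU transfection (cis promoters, endogenous TFs); 24 h dosing; TriZol RNA → oligo(dT) RT → PCR → 6-FAM primer extension → HpaI cut → CE. Bidirectional fit vs DMSO.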

[9] = ATG_NF_kB_CIS: Attagene CIS-FACTORIAL HepG2 Assay for human Nuclear Factor Kappa B (NF-kB) (AID 2282991); conditions: HepG2 Attagene cis-factorial NF-kB reporter mRNA; actives raise or lower the signal
Procedure, shortened: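 Multiplexed cis-reporter assay in transiently transfected HepG2. 24 h treatment; RNA isolated, RT-PCR, labelled fragments resolved by CE. DMSO baseline.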

[10] = ATG_NRF2_ARE_CIS: Attagene CIS-FACTORIAL HepG2 Assay for human Nuclear Factor Erythroid 2 Related Factor 2 (NFR2) response to Antioxidant Response Elements (ARE) (AID 2282992); conditions: HepG2 Attagene ARE/NRF2 reporter, transcription factor activity; actives raise or lower the signal;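 as to AC50: reporter mRNA level measured by RT-PCR and capillary electrophoresis fluorescence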
Procedure, shortened: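 Fluorescence intensity of reporter-specific cDNA fragments, separated by capillary electrophoresis, reflects mRNA induction in transfected HepG2 cells at 24 h. Activity is fitted bidirectionally, DMSO serving as baseline.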

[11] = ATG_Oct_MLP_CIS: Attagene CIS-FACTORIAL HepG2 Assay for human Octamer-Binding Transcription Factor (Oct) (AID 2282993); conditions: HepG2 Attagene cis-factorial Oct reporter, mRNA; actives raise or lower the signal
Procedure, shortened: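 HepG2 cells transiently transfected with cis-promoter-driven multiplexed reporter transcription units, dosed for 24 h. Reporter mRNA quantified by RT-PCR, fluorescent labelling, HpaI digestion and capillary electrophoresis; bidirectional fits versus DMSO baseline.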

[12] = molecular target: Cellular tumor antigen p53 (Homo sapiens) (UniProt P04637); assay: ATG_p53_CIS: Attagene CIS-FACTORIAL HepG2 Assay for human p53 Transcription Factor (AID 2282994); conditions: HepG2 p53 cis-element reporter, Attagene mRNA; actives raise or lower the signal
Chain of Cellular tumor antigen p53 (Homo sapiens) (P04637 whole entry, looked up): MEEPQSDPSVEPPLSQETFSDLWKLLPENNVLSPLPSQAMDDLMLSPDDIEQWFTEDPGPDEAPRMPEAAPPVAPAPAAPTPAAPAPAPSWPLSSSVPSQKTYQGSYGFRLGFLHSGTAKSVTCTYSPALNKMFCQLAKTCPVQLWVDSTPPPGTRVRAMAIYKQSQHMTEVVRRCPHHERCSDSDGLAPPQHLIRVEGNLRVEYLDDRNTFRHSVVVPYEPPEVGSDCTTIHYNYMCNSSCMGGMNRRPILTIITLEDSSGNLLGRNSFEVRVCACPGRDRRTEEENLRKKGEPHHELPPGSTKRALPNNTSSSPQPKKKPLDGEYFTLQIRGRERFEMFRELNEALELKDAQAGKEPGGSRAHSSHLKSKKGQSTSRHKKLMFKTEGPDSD
Procedure, shortened: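 Transiently transfected HepG2 (multiple cis reporter transcription units); exposure 24 h; reporter RNA via RT-PCR, 6-FAM extension, 2 h HpaI digest at 37 C, CE detection; DMSO baseline.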

[13] = BSK_3C_TissueFactor: BioMAP Diversity Plus: 3C Assay for Tissue Factor Biomarker Activity (AID 2282997); conditions: BioMAP 3C HUVEC, tissue factor biomarker readout; actives raise or lower the signal
Procedure, shortened: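 Tissue factor on primary human umbilical vein endothelium was read by ELISA 24 h after dosing, gain or loss relative to DMSO. Cytotoxicity ran alongside via SRB (0.1%, TCA-fixed, 560 nm).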

[14] = BSK_3C_uPAR: BioMAP Diversity Plus: 3C Assay for Urokinase-type plasminogen activator receptor (uPAR) Biomarker Activity (AID 2282998); conditions: BioMAP 3C HUVEC, uPAR biomarker ELISA; actives raise or lower the signal
Procedure, shortened: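 Human umbilical vein endothelial primary cells were exposed to test chemical for 24 h. Cell-surface uPAR was then quantified by ELISA, and responses were fitted bidirectionally against DMSO as negative control and baseline.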

[15] = BSK_3C_VCAM1: BioMAP Diversity Plus: 3C Assay for Vascular cell adhesion molecule 1 (VCAM1) Biomarker Activity (AID 2282999); conditions: BioMAP 3C HUVEC, VCAM1 ELISA, cytokine-stimulated; actives raise or lower the signal
Procedure, shortened: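 Activity fitted in both directions relative to DMSO, with ELISA measurement of the surface marker on primary HUVEC (3C) at 24 h post-treatment; parallel SRB staining (0.1% SRB, TCA-fixed, 560 nm) flagged overt cytotoxicity.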

[16] = BSK_4H_Eotaxin3: BioMAP Diversity Plus: 4H Assay for Eotaxin 3 Biomarker Activity (AID 2283000); conditions: primary human endothelial cells (HUVEC); actives raise or lower the signal
Procedure, shortened: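 Human umbilical vein endothelial cells (BSK_4H system) dosed with test chemical; Eotaxin-3 (CCL26) measured by ELISA 24 h after dosing. Bidirectional curve fitting relative to DMSO negative control as baseline.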

[17] = molecular target: human Peroxisome Proliferator-activated Receptor alpha (PPARa), PPARA (gene 5465) (UniProt Q07869); assay: ATG_PPARa_TRANS: Attagene TRANS-FACTORIAL HepG2 Assay for human Peroxisome Proliferator-activated Receptor alpha (PPARa) (AID 2283001; active = hit-call score of the fitted dose curve at least 0.9, where 1 is the maximum;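 as to AC50: potency for gain of reporter signal over DMSO so agonist or activator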)
Chain of human Peroxisome Proliferator-activated Receptor alpha (PPARa), PPARA (gene 5465) (Q07869 whole entry, looked up, the tested form may be a part): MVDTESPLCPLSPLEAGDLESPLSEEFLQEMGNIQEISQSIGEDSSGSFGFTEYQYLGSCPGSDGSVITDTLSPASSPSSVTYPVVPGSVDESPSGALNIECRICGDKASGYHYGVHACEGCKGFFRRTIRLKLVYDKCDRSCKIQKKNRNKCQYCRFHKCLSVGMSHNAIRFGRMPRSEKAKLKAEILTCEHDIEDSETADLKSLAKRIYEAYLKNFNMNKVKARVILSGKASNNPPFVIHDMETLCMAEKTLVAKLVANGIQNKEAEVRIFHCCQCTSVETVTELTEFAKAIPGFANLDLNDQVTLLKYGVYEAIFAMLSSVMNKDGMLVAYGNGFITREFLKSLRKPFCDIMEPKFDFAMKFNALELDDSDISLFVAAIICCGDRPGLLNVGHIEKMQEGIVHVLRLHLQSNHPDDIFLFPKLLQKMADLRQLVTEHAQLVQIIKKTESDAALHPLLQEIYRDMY
Procedure, shortened: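 Transfected HepG2 cells treated with test chemical for 24 h. RNA isolated, reverse-transcribed with oligo(dT), PCR-amplified, FAM-labelled and HpaI-digested. Fragments sized by capillary electrophoresis; gain-of-signal fit relative to DMSO.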

[18] = molecular target: Bile acid receptor (Homo sapiens) (UniProt Q96RI1); assay: ATG_FXR_TRANS: Attagene TRANS-FACTORIAL HepG2 Assay for Farnesoid X Receptor (FXR) (AID 2282979; active = hit-call score of the fitted dose curve at least 0.9, where 1 is the maximum;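 also: hits raise reporter mRNA above DMSO so AC50 marks FXR activation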); conditions: HepG2 Attagene TRANS FXR-GAL4 reporter transcription
Chain of Bile acid receptor (Homo sapiens) (Q96RI1 whole entry, looked up, the tested form may be a part): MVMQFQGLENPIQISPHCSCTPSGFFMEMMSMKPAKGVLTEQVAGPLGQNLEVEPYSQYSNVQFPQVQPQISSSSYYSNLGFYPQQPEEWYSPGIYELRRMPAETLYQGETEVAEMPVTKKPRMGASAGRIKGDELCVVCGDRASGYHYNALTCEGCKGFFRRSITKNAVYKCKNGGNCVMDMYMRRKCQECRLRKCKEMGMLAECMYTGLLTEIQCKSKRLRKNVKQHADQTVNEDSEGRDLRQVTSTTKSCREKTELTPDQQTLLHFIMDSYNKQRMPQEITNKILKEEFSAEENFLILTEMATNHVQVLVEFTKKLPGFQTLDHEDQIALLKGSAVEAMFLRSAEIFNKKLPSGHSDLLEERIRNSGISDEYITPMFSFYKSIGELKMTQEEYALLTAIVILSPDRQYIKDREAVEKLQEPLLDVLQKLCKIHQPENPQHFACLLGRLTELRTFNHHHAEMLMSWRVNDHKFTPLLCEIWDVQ
Procedure, shortened: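 Reporter transcripts from transfected HepG2 cells were measured 24 h after dosing, using RT-PCR with capillary electrophoresis of 6-FAM-labelled fragments. The read-out reflects activity of exogenous FXR-Gal4 chimera on GAL4-UAS units, with induction relative to DMSO.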

[19] = ATG_M_32_TRANS: Attagene TRANS-FACTORIAL HepG2 Assay for M32 Transcription Factor (Internal Marker) (AID 2282984; active = hit-call score of the fitted dose curve at least 0.9, where 1 is the maximum;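 also: transcript level of a background control reporter unit measured by RT-PCR and capillary electrophoresis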); conditions: HepG2 Attagene TRANS M32 internal marker reporter
Procedure, shortened: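 Cell-based TRANS-format assay in HepG2: exogenous chimeric GAL4 reporter units transiently expressed, compounds applied 24 h. Reporter mRNA detected by RT-PCR plus capillary electrophoresis; this readout is an internal background marker.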

[20] = molecular target: Oxysterols receptor LXR-alpha (Homo sapiens) (UniProt Q13133); assay: ATG_LXRa_TRANS: Attagene TRANS-FACTORIAL HepG2 Assay for human Liver X Receptor alpha (LXRa) (AID 2282980; active = hit-call score of the fitted dose curve at least 0.9, where 1 is the maximum); conditions: HepG2 Attagene TRANS reporter, LXRa transactivation
Chain of Oxysterols receptor LXR-alpha (Homo sapiens) (Q13133 whole entry, looked up, the tested form may be a part): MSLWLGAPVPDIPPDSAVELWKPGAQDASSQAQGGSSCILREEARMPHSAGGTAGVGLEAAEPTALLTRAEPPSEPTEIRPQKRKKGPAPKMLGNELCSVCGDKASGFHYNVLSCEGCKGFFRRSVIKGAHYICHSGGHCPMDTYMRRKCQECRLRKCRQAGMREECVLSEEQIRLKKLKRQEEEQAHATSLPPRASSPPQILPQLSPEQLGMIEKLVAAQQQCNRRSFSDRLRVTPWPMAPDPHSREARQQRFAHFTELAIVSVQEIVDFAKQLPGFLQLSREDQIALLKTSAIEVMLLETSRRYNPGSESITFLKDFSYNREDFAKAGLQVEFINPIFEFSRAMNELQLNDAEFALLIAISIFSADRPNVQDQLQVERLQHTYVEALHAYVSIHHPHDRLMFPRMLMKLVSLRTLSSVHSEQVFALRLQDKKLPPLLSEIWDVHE
Procedure, shortened: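 Chemical-induced reporter mRNA measured by RT-PCR with fluorescent labelling and capillary electrophoresis after 24 h dosing of transiently transfected HepG2 cells expressing exogenous NR-Gal4 chimeras; increases scored against DMSO baseline.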

Measured: AC50

Cc1ccc2oc(CN(Cc3ccccc3)C(=O)Nc3c(F)cc(F)cc3F)c(-c3ccc(Cl)cc3)c2c1
active: [14] 10.8 µM
not listed: [17] | [18] | [19] | [20]
inactive: all other assays above

NCc1cccc(C2CCN(C(=O)c3ccc(C#Cc4ccccc4F)o3)CC2)c1
active: [9] 18.3 µM | [10] 1.76 µM | [11] 15.5 µM | [13] 15.6 µM | [14] 7.38 µM | [15] 15.8 µM | [16] 15.8 µM | [17] 0.909 µM
not listed: [18] | [19] | [20]
inactive: all other assays above

O=C(O)c1ccccc1-n1cc(C(=O)O)c(=O)c2cc(Nc3c(F)cc(F)cc3Cl)c(Cl)cc21
not listed: [1] | [2] | [4] | [17] | [19] | [20]
inactive: all other assays above

CC[C@@H]1C[C@H](N(Cc2cc(C(F)(F)F)cc(C(F)(F)F)c2)C(C)=O)c2cc(C(F)(F)F)ccc2N1C(=O)OC(C)C
not listed: [4] | [17] | [18] | [19] | [20]
inactive: all other assays above

CN(C)c1ccc(C(=C2C=CC(=[N+](C)C)C=C2)c2ccc(N(C)C)cc2)cc1
active: [10] 2.43 µM | [12] 1.08 µM | [13] 5.5 µM | [14] 0.778 µM | [15] 5.56 µM | [16] 1.17 µM
inactive: [19] | [5] | [6] | [7] | [8] | [11]

CC(C)(C)c1csc(-c2cc3cc(OCc4ccccc4CC(=O)O)ccc3o2)n1
inactive: [18] | [3] | [5] | [6] | [7] | [8] | [12] | [17]
active: [10] 8.91 µM | [11] 33.4 µM | [13] 35.7 µM | [14] 20.5 µM | [15] 29.8 µM | [16] 22.4 µM

CC(C)(O)c1ccc(CNC(=O)c2cccnc2Oc2ccc3nonc3c2)cc1
active: [17] 1.08 µM
not listed: [2] | [11] | [18] | [20]
inactive: all other assays above

CC(O)CC(C)(C)O (stereo unspecified)
not listed: [1] | [18] | [19] | [20]
inactive: all other assays above

Cc1oc2c(NC(=O)c3c(Cl)cccc3Cl)cccc2c1C(C)(C)O
inactive: [18] | [19] | [4] | [5] | [6] | [7] | [8] | [10] | [15]
active: [12] 25.6 µM | [13] 4.29 µM | [14] 25.7 µM | [16] 7.04 µM

CC1=CC(=O)/C(=C(/C)O)C(=O)O1
not listed: [1] | [4] | [9] | [18] | [19] | [20]
inactive: all other assays above

Oc1ccc2ccccc2c1
inactive: [20] | [1] | [2] | [3] | [5] | [6] | [7] | [8] | [9] | [12] | [13] | [14] | [15] | [17]
active: [10] 15.5 µM and 5.76 µM | [12] 180 µM | [16] 15.7 µM

Cc1occc1C(=O)Nc1ccc(C(=O)N2CCC(F)(F)/C(=C\C(=O)N3CCC(N4CCCCC4)CC3)c3ccccc32)cc1
active: [8] 58.3 µM | [9] 18.5 µM | [10] 22 µM | [17] 53 µM
not listed: [4] | [11] | [18] | [20]
inactive: all other assays above

Source: PubChem BioAssay (EPA / NIEHS)
